GALK inhibitor: qHTS Assay for Inhibitors of Human Galactokinase (GALK): NCGC Sytravon Library Screen; recombinant GALK, Kinase-Glo ATP luminescence, 1 h; 44,000 tested, under 10 active; Potency, µM (highest dose often 57.5 µM), hits mostly inhibitors; P51570
Target sequence (P51570 whole entry, looked up): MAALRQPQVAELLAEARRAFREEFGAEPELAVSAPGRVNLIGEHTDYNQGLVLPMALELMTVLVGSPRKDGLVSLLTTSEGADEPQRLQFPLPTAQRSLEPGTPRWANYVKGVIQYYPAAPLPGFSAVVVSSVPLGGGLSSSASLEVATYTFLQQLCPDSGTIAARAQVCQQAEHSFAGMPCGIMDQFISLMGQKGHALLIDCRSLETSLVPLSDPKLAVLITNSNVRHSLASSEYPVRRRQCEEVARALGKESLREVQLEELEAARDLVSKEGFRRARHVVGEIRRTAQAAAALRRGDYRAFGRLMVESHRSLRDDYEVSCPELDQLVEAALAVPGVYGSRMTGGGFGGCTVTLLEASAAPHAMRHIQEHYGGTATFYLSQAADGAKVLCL
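5 nM GALK with 35 µM ATP and 100 µM galactose in HEPES pH 8.0, MgCl2, NaCl, DTT, BSA; 1 h RT reaction, remaining ATP detected by Kinase-Glo Plus luminescence after 10 min; qHTS concentration series.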
HTT-AS act: Primary qHTS for Identification of Small Molecule Activators of Huntingtin-Antisense Promoter Activity; HEK293 HTT-AS promoter firefly luciferase reporter, 24 h; response scale: percent change from vehicle, -100% = no light; Potency, µM (doses to about 57.5 µM), usual class: activators; actives 0.24% (n = 48,000); note: nearly all actives have a fitted effect of over 55% in size
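HEK293 Fluc reporter, 2,500 cells/well, 24 h pre-culture; cpds up to 57.5 uM final, 24 h 37 degrees C; Dual-Glo, 10 min RT; normalized vehicle = 0%, zero RLU = -100%.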
HTT prom inh: Primary qHTS for Identification of Small Molecule Inhibitors of Huntingtin Promoter Activity; HEK293 HTT promoter firefly luciferase reporter, 24 h; Potency, µM (top dose mostly 57.5 µM), usual class: inhibitors; actives 0.93% (n = 48,000); note: nearly all actives have a fitted effect of over 50% in size
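Firefly luciferase signal from promoter-reporter HEK293 cells was scaled between vehicle (0%) and zero RLU (-100%). Compounds were tested at final concentrations of up to 57.5 uM over 24 h at 37 degrees C. PTC124 at 50 uM final served as control inhibitor.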
PTAP-TSG101 blk: qHTS Validation Assay for Inhibitors of HIV-1 Budding by Blocking the Interaction of PTAP/TSG101: Sytravon Library Screen | Tumor susceptibility gene 101 protein (Homo sapiens), Q99816 | Fluorescence polarization, FITC-PTAP peptide/Tsg101, 20 min | Potency, µM (series often up to 115 µM), usual class: inhibitors | 44,000 tested, under 10 active
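Fluorescence polarization: Tsg101 binding domain (10 uM final) in 10 mM HEPES pH 7.5, 0.15 M NaCl, 0.01% Tween 20, 3 mM EDTA, 0.1 mM TCEP; compounds pinned; FITC-PTAP peptide 50 nM final; 20 min, r.t.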
NTMT1 inh: Primary qHTS for Inhibitors of N-terminal methyltransferase 1 (NTMT1): MTaseGlo Assay. AID 1645870, 2021. Potency, µM (top dose mostly 114 µM), usual class: inhibitors. actives 2.5% (n = 59,000). N-terminal Xaa-Pro-Lys N-methyltransferase 1 (Homo sapiens), Q9BV86. NTMT1 MTase-Glo SAH luminescence, purified enzyme; note: nearly all actives have a fitted effect of over 65% in size
Target sequence (Q9BV86 whole entry, looked up): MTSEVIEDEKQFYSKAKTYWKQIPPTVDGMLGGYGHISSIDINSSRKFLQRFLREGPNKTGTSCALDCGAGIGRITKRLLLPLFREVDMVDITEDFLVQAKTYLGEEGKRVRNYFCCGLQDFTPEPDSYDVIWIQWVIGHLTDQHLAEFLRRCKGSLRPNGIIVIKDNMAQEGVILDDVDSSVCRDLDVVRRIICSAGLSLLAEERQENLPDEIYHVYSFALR
OvCa metastasis: Primary qHTS assay for Inhibitors of ovarian cancer metastasis using an organotypic tumor microenvironment (TME) model; SKOV3ip1-GFP adhesion/invasion on 3D omental model, fluorescence; Potency, µM (highest dose often 45.8 µM), most hits filed as inhibitors; actives 0.1% (n = 46,000); AID 1963576, 2024; note: nearly all actives have a fitted effect of over 65% in size
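Primary human omental fibroblast/mesothelial 3D culture pre-formed 48 h. SKOV3ip1-GFP cells added with compounds (0.36-46 umol/L), incubated 2 h RT/16 h 37 C, fixed; GFP cells quantified at 488/509 nm.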
Numbers stand for hits; ! = not active in a repeat; [ ] = another dose, or the depositor's remark. Compounds with a hit are over-represented: about 2.5% of the library has one in this group of screens. Calls come from the whole dose curve; as a rule, active = well fitted curve in the direction sought with a large enough effect; inconclusive = small, poorly fitted or top-dose-only effect, or another doubt; inactive = no such curve, though single readings can be large; an effect the other way counts as inactive or inconclusive.

What do the screens show for `Fc1ccc(CN2CCc3nc(N4CCN(c5ccccc5F)CC4)ncc3C2)c(F)c1`?
GALK inhibitor: inactive; HTT-AS act: inactive; HTT prom inh: inactive; PTAP-TSG101 blk: inactive; NTMT1 inh: inactive; OvCa metastasis: inactive

What do the screens show for `Cc1ccc(N2CCN(C(=O)c3cnc(N4CCCCC4)c4ccccc34)CC2)c(C)c1`?
GALK inhibitor: inactive; HTT-AS act: inactive; HTT prom inh: inconclusive; PTAP-TSG101 blk: inactive; NTMT1 inh: inactive; OvCa metastasis: inactive

How did Cc1ccc(N2CCC(CNc3nc(-c4ccccc4C(C)C)ncc3F)CC2)cn1 do in these assays?
NTMT1 inh: inactive

Results for CCCN1CCN(CCCNC(=O)c2ccc3c(c2)sc2nc(-c4ccc(OCC)cc4)cn23)CC1 ?
GALK inhibitor: inactive; HTT-AS act: inactive; HTT prom inh: inactive; PTAP-TSG101 blk: inactive; NTMT1 inh: inconclusive; OvCa metastasis: inconclusive

How did C=C1C(=O)O[C@@H]2/C=C(\CO)CC/C=C(/C=O)C[C@H](O)[C@@H]12 do in these assays?
NTMT1 inh: inactive

Results for COc1cc2nc(NC(=O)c3ccc(S(=O)(=O)N4CCc5ccccc54)cc3)sc2cc1OC ?
GALK inhibitor: inconclusive; HTT-AS act: inactive; HTT prom inh: 13µM; PTAP-TSG101 blk: inactive; NTMT1 inh: inactive; OvCa metastasis: inactive

How did Cc1ccn2c(Nc3ccc4c(c3)OCCO4)c(-c3cccs3)nc2c1 do in these assays?
GALK inhibitor: inactive; HTT-AS act: inconclusive; HTT prom inh: inactive; PTAP-TSG101 blk: inactive; NTMT1 inh: 13µM; OvCa metastasis: inactive

How did CN1C(=O)C(C)(C)c2cc(S(=O)(=O)NCc3ccc(C(=O)Nc4ccc(Cl)cc4)cc3)ccc21 do in these assays?
GALK inhibitor: inconclusive; HTT-AS act: inactive; HTT prom inh: 18µM; PTAP-TSG101 blk: inactive; NTMT1 inh: inactive; OvCa metastasis: inactive

What do the screens show for `NC(=O)N1CCC(CC(=O)N2CCC(C3c4ncc(Br)cc4CCc4cc(Cl)cc(Br)c43)CC2)CC1` (configuration not stated)?
NTMT1 inh: inactive

What do the screens show for `Cc1ccc(S(=O)(=O)c2cnc(SCC(=O)Nc3ccccc3C(F)(F)F)[nH]c2=O)cc1C`?
GALK inhibitor: inactive; HTT-AS act: inactive; HTT prom inh: inactive; PTAP-TSG101 blk: inactive; NTMT1 inh: 89.1µM; OvCa metastasis: inactive

What do the screens show for `O=C(CSc1nnc(-c2ccc([N+](=O)[O-])cc2)o1)Nc1ccccc1`?
GALK inhibitor: inactive; HTT-AS act: 1.8µM; HTT prom inh: inactive; PTAP-TSG101 blk: inactive; NTMT1 inh: inactive; OvCa metastasis: inactive

How did Cc1ccc(-c2cc(C(=O)Nc3ccc(-c4noc(=O)[nH]4)cc3)c3ccccc3n2)cc1C do in these assays?
NTMT1 inh: 45µM

Results for CCCc1nc(C)c2c(=O)[nH]c(-c3cc(S(=O)(=O)N4CCN(CC)CC4)ccc3OCC)nn12 ?
HTT-AS act: inactive; HTT prom inh: inconclusive; NTMT1 inh: 14µM!; OvCa metastasis: inconclusive

How did Cc1cc(C)n2ncc(C(=O)Nc3cccc(C(F)(F)F)c3)c2n1 do in these assays?
NTMT1 inh: inactive

What do the screens show for `CC1=C(C(=O)Nc2ccc(Cl)cc2)C(c2ccccc2C)n2ncc(C(=O)Nc3ccc(C)cc3)c2N1` (configuration not stated)?
GALK inhibitor: inactive; HTT-AS act: inactive; HTT prom inh: inconclusive; PTAP-TSG101 blk: inactive; NTMT1 inh: inactive; OvCa metastasis: inactive

How did COc1ccc(C)cc1NC(=O)c1ccc2c(=O)n3c(nc2c1)CCCCC3 do in these assays?
GALK inhibitor: inactive; HTT-AS act: inactive; HTT prom inh: inactive; PTAP-TSG101 blk: inactive; NTMT1 inh: 79µM; OvCa metastasis: inactive

Results for CCCc1nnc(NC(=O)c2cc(=O)c3ccccc3o2)s1 ?
GALK inhibitor: inactive; HTT-AS act: 4µM; HTT prom inh: inactive; PTAP-TSG101 blk: inactive; NTMT1 inh: inactive; OvCa metastasis: inactive

How did COc1ccc(NCc2cccn2-c2nnc(N3CCC(C)CC3)s2)c(OC)c1 do in these assays?
GALK inhibitor: inactive; HTT-AS act: inactive; HTT prom inh: inconclusive; PTAP-TSG101 blk: inactive; NTMT1 inh: inactive; OvCa metastasis: inactive

How did Cc1ccccc1Nc1nn2c(=O)c3ccc(C(=O)NCc4cccs4)cc3nc2s1 do in these assays?
GALK inhibitor: inactive; HTT-AS act: inactive; HTT prom inh: inactive; PTAP-TSG101 blk: inactive; NTMT1 inh: inactive; OvCa metastasis: inactive

What do the screens show for `CN1C(=O)[C@@H](NC(=O)c2cc(Cc3ccccc3)on2)COc2ccccc21`?
NTMT1 inh: inactive

Results for C/C(O)=C(\C#N)C(=O)Nc1ccc(C(F)(F)F)cc1 ?
NTMT1 inh: inactive

What do the screens show for `Cc1ccc(CCCn2c(CCNC(=O)C3CCCCC3)nc3ccccc32)cc1`?
NTMT1 inh: inactive

Results for COc1cc(C)c(/C=C/C(C)=C/C=C/C(C)=C/C(=O)O)c(C)c1C ?
NTMT1 inh: 79.4µM
